For some assays here: Results with a measured potency or affinity are listed apart.
Columns and labels:
Design in all cases: scale not given: direction of the effect not stated beside the values
[1] = target: Protein translocase subunit SecA (Escherichia coli (strain K12)) (UniProt P10408); test: Assay to Identify E. coli SecA ATPase Inhibitors; type: functional; conditions: 30 µM
[2] = target: T1, Ubiquitin-activating enzyme e1, putative (Leishmania donovani (strain BPK282A1)) (UniProt E9BSI1); test: Leishmania donovani Ubiquitin Activating Enzyme (LdE1); type: functional; conditions: 30 µM
T1 sequence (whole entry): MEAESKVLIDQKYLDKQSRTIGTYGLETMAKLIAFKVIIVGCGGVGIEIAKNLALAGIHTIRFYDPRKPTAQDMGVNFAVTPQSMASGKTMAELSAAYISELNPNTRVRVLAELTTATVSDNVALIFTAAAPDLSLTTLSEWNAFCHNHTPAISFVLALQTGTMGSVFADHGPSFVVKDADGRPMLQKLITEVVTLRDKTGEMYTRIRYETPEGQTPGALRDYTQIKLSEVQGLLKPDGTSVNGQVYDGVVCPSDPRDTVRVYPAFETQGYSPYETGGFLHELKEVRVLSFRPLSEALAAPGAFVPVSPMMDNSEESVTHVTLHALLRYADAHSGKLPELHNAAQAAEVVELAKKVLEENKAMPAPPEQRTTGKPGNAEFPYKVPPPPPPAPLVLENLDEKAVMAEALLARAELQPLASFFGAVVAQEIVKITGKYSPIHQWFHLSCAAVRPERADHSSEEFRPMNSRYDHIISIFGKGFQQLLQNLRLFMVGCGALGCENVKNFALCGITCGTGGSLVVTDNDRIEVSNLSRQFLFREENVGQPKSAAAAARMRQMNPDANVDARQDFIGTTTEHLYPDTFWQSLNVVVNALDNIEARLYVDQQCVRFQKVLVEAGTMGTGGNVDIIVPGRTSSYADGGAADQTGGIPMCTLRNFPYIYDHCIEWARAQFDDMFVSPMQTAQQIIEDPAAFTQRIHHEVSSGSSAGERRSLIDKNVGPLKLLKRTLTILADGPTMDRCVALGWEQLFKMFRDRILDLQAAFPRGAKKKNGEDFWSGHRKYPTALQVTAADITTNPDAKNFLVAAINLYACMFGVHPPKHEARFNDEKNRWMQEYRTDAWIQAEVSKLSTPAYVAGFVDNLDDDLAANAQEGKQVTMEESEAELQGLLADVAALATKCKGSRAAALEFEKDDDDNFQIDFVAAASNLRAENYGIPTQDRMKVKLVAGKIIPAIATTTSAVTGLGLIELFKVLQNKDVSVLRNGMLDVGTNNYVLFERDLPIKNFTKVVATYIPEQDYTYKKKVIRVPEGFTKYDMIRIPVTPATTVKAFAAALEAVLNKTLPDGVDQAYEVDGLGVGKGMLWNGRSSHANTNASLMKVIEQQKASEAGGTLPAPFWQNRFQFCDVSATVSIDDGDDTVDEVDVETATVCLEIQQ

[3] = target: Sialic acid-binding Ig-like lectin 9 (Homo sapiens) (UniProt Q9Y336); test: Hs-Siglec9 ALPHAscreen SOP 20170721; conditions: 10 µM
Trypanosoma cruzi = test: Trypanosoma cruzi phosphomannomutase and mannose-1-phosphate guanylyltransferase assay; type: functional; conditions: 10 µM
[4] = target: T2, Arginase-2, mitochondrial (Homo sapiens) (UniProt P78540); test: in vitro enzyme assay to detect the production of urea directly proportional to the activity of Arginase II; type: functional; conditions: 33.3 µM; further: in the data most compounds retested in dose-response had high values
T2 sequence (whole entry): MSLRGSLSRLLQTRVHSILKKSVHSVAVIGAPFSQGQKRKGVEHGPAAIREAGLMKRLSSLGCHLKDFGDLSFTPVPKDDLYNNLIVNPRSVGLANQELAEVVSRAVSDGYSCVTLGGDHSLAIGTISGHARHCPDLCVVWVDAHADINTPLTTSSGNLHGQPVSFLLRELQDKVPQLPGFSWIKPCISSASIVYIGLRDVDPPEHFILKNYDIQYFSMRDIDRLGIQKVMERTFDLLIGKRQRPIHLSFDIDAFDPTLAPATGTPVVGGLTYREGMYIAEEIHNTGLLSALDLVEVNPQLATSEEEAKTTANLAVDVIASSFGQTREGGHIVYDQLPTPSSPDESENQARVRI

[5] = target: T3, Proteasome subunit beta (Trypanosoma cruzi) (UniProt O96673); test: Trypanosoma cruzi proteasome chymotrypsin-like activity (TcProtChymo) assay.; further: in the data most compounds retested in dose-response had high values; type: functional; conditions: 9.37 µM
T3 sequence (whole entry): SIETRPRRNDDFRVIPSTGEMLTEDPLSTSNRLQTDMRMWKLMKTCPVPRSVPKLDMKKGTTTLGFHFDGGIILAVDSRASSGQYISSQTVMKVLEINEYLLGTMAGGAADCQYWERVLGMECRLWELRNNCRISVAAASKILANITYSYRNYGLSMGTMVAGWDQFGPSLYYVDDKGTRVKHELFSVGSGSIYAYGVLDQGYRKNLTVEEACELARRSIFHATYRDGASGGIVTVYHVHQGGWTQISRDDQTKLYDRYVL

Homo sapiens = species: Homo sapiens; test: To identify inhibition of the IFN signalling (Jak-Stat) pathway via expression of an eGFP reporter gene under the control of an IFN-stimulated response element (ISRE) containing MxA promoter.; type: functional; conditions: 30 µM
[6] = target: T4, Tyrosyl-tRNA synthetase, putative (Trypanosoma cruzi (strain CL Brener)) (UniProt Q4DSP6); test: Trypanosoma cruzi tyrosyl tRNA synthetase (TcYRS) _High Tyrosine SOP; type: functional; conditions: 30 µM; further: in the data most compounds retested in dose-response had high values
T4 sequence (whole entry): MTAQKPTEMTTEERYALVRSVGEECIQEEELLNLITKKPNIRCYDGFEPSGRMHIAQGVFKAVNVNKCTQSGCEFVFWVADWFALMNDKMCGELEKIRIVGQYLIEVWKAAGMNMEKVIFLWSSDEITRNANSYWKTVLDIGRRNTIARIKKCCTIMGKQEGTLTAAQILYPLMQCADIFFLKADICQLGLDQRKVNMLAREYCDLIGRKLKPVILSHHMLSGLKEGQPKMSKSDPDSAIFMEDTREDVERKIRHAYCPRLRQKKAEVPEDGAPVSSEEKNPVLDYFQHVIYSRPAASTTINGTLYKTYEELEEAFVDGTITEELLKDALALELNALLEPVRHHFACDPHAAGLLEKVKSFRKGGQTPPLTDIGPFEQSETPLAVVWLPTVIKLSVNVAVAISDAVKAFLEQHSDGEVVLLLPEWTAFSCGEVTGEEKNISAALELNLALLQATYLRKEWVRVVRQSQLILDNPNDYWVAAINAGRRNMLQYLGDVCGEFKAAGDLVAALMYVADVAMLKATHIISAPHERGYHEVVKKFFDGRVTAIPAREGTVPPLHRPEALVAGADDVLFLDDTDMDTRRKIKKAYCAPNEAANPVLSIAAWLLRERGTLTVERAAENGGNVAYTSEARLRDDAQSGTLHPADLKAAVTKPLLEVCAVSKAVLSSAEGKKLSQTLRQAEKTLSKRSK

[7] = target: T4, Tyrosyl-tRNA synthetase, putative (Trypanosoma cruzi (strain CL Brener)); test: Trypanosoma cruzi tyrosyl tRNA synthetase (TcYRS) SOP; type: functional; conditions: 30 µM
[8] = target: Chromo domain-containing protein 1 (Saccharomyces cerevisiae (strain ATCC 204508 / S288c) (Baker's yeast)) (UniProt P32657); test: ScCHD-1 Enzyme Inhibition Assay; type: functional; conditions: 30 µM; further: in the data most compounds retested in dose-response had high values
Chromo domain-containing protein 1 (Saccharomyces cerevisiae (strain ATCC 204508 / S288c) (Baker's yeast)), sequence (P32657 whole entry, the tested form may be a part): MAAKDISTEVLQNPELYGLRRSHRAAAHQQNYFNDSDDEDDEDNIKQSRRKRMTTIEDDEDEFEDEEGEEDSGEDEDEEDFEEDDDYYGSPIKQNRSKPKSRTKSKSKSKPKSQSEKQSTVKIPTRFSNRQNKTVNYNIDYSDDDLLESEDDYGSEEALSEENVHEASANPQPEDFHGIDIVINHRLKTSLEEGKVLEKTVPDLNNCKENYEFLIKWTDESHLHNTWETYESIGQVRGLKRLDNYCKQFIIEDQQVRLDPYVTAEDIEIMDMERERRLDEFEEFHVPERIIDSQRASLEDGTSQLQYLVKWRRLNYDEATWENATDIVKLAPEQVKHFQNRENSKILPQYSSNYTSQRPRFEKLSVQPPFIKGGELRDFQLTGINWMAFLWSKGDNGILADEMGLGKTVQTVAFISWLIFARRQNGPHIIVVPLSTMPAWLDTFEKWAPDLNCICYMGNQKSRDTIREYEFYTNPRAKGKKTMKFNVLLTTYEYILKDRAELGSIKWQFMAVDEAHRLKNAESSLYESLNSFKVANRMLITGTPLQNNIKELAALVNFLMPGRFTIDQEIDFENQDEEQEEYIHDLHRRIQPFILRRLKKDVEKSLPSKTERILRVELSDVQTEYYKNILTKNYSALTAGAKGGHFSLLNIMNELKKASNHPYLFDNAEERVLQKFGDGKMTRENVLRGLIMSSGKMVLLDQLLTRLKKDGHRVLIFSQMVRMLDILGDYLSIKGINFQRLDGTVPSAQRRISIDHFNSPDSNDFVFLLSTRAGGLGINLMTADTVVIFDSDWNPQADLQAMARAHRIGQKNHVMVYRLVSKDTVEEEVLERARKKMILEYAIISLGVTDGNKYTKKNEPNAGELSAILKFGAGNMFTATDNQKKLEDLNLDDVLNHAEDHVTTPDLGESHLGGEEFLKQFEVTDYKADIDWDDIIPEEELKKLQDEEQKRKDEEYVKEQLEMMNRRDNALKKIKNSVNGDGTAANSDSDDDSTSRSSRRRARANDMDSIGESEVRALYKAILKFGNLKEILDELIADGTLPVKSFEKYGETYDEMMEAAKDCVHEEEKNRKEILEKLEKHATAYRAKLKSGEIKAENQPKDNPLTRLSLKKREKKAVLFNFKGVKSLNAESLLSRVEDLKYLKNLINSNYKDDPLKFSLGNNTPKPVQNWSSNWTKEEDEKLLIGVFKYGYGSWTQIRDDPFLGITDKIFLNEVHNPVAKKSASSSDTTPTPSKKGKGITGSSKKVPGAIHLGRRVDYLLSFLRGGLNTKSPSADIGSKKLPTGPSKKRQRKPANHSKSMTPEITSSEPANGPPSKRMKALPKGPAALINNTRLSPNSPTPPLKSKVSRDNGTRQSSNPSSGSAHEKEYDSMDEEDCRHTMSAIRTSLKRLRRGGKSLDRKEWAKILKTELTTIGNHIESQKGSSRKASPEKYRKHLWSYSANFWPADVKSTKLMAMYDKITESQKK

Protein translocase subunit SecA (Escherichia coli (strain K12)), sequence (P10408 whole entry): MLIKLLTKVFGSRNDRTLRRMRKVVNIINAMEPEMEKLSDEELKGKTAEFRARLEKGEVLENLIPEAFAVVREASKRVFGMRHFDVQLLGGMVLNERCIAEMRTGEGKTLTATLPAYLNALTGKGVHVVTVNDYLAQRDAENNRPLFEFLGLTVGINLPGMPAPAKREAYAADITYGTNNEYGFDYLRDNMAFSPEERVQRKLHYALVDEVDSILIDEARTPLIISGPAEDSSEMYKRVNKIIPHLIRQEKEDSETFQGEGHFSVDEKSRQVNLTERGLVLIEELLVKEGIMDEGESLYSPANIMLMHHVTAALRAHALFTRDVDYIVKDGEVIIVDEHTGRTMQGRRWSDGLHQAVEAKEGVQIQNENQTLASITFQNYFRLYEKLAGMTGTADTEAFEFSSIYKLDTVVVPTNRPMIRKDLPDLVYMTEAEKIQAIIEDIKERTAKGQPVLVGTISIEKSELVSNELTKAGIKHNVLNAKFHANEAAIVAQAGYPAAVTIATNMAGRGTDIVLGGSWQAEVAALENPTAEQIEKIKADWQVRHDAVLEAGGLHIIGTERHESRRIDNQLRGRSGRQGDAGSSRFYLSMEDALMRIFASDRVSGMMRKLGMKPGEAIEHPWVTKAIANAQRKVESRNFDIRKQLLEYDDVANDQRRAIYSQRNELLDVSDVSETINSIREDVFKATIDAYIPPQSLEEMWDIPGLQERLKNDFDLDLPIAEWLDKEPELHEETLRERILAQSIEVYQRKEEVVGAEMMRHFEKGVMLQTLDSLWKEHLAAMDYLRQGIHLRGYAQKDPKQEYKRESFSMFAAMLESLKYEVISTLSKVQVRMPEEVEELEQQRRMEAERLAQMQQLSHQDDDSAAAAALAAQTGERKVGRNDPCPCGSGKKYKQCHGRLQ
Sialic acid-binding Ig-like lectin 9 (Homo sapiens), sequence (Q9Y336 whole entry): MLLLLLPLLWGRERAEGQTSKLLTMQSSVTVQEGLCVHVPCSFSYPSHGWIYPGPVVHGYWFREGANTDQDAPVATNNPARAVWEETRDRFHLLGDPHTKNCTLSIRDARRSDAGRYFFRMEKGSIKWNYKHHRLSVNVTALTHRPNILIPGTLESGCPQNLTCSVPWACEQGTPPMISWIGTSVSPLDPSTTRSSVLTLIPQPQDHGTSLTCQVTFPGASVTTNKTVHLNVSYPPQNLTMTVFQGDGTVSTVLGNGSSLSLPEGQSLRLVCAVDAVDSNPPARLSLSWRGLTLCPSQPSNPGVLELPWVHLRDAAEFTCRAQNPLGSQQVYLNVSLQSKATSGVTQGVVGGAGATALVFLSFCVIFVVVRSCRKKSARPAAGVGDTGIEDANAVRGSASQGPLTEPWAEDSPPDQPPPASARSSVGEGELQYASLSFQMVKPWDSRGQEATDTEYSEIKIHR

| SMILES | Percent Effect [1] | Percent Effect [2] | Percent Effect [3] | Percent Effect (Trypanosoma cruzi) | Percent Effect [4] | Percent Effect [5] | Percent Effect (Homo sapiens) | Percent Effect [6] | Percent Effect [7] | Percent Effect [8] |
| --- | --- | --- | --- | --- | --- | --- | --- | --- | --- | --- |
| Cc1cccc(CN2CCC3(CCN(Cc4ccccn4)C3)C2=O)c1 (stereo not given) | -10.9% | 6.49% | 0.239% | -2.81% | 3.65% | 6.95% | 19% | -0.966% | 0% | -12.5% |
| CCc1nc(CNCC2CCCN2c2cc(NC)ncn2)cs1 (stereo not given) | -1.05% | 0% | 1.02% | 9.48% | 1.64% | 6.91% | -11.3% | 3.35% | 6.02% | -3.49% |
| Cn1cc(CN2CCC3(CCCN3S(C)(=O)=O)CC2)cn1 | -3.77% | -1.3% | -1.55% | -5.36% | -0.81% | 1.15% | 1.96% | -2.63% | -25.6% | -1.37% |
| O=C1C(NCc2nnc3n2CCCC3)CCCN1c1cccc(F)c1 (stereo not given) | 0.699% | 10.3% | -12.3% | -1.6% | 6.56% | 16.8% | 19.1% | 10.1% | 13.2% | -2.66% |
| Cc1cc(CNc2cc(Cl)ccc2OCCS(C)(=O)=O)no1 | -0.942% | 5.13% | -13.6% | 7.42% | -1.23% | -4.01% | -4.69% | 2.39% | 10.8% | 0.127% |
| Cc1cc(C)n(CC2CCCN2CCCS(N)(=O)=O)n1 (stereo not given) | -1.45% | 10.3% | -5.77% | 7.61% | 4.1% | 18.3% | 20.4% | 3.35% | 18.1% | -2.57% |
| CC(C)c1noc(CCC(=O)NCC2CCOC2)n1 (stereo not given) | -1.25% | 0% | -0.749% | 0.602% | -5.32% | 10.8% | 2.04% | 8.95% | 17.9% | -9.05% |
| CCn1ccnc1CNCC1CCCN1c1cccnn1 (stereo not given) | -4.44% | 2.67% | 5.47% | 0.803% | 0.444% | 1.78% | 9.51% | 6.84% | 12.8% | -8.32% |
| CN1CCN(CC2CC2)C(=O)c2cnc(N3CC[C@@H](O)C3)nc21 | -3.96% | 0% | -4.48% | -3.21% | -4.43% | 3.99% | -1.63% | -2.63% | -7.69% | -9.27% |
| Cc1ccccc1-c1cc(C(=O)NCCN2CCCS2(=O)=O)[nH]n1 | -1.9% | 12.8% | -10.8% | 9.3% | -2.05% | 5.72% | 4.69% | 5.26% | 20.5% | -1.78% |
| COCCOc1cccc(C(=O)N2CCCC(n3cccn3)C2)c1 (stereo not given) | -3.05% | 2.6% | 10.5% | -0.746% | -1.84% | 2.28% | 7.63% | 0% | 4.71% | 3.61% |
| O=C(Nc1ccccc1)C1=CC2(CCNCC2)c2ccccc21 | -2.8% | 9.09% | 1.86% | -0.938% | 3.2% | 13.5% | -1.59% | -2.9% | -2.5% | -4.38% |
| Cc1cc(NCc2cc3n(n2)CCCN(C(=O)N(C)C)C3)ncn1 | -14.3% | 2.7% | 3.53% | -1.84% | 1.05% | 3.42% | 4.33% | 1.6% | 4.88% | 0.382% |
| CN1CCCC2(CCN(C(=O)CCn3cncn3)C2)C1=O (stereo not given) | -9.37% | 2.7% | 4.1% | 4.17% | 5.94% | 12% | -0.496% | 4.79% | 19.5% | -0.366% |
| CC(NC(=O)N1CCN(CCc2ccccc2)CC1)c1nncn1C (stereo not given) | -5.57% | 5.33% | 0.0136% | 3.41% | 0.444% | 7.55% | 13.6% | 2.63% | -20.5% | -8.2% |
| Cn1ccnc1CN1CCN(Cc2noc(-c3ccccc3)n2)CC1 | -3.61% | 10.7% | -0.35% | -6.02% | 3.99% | 7.55% | 13.5% | 3.68% | 7.69% | -9.67% |
| Cc1cccnc1CN(C)CC1(O)CCCN(CC2CCCCC2)C1=O (stereo not given) | -5.13% | -2.7% | 19.5% | 6.69% | 5.94% | 9.76% | 23% | 13.3% | 17.1% | -2.65% |
| CCc1nc(C2CCCN2CCc2ccccn2)no1 (stereo not given) | 0.816% | 20.5% | -18.3% | 5.35% | 1.23% | 18.7% | 23.6% | 10.1% | 20.5% | -7.66% |
| CCCn1[nH]cc/c1=N\C(=O)CN1CCOC(Cn2cc(C)cn2)C1 (stereo not given) | -8.16% | 5.33% | 3.2% | 3.61% | 0.444% | 5.85% | -3.75% | 2.63% | 7.69% | -5.89% |
| Cc1nc[nH]c1CN1CCN(C(=O)c2cccs2)[C@H]2CS(=O)(=O)C[C@H]21 | -6.02% | 2.7% | 2.06% | -2.81% | 3.85% | 4.62% | 5.03% | 4.79% | 14.6% | -2.09% |
| O=C1CN(Cc2ccc(-c3ccccc3C(=O)O)cc2)CCN1 | 1.19% | 12% | -5.14% | -4.73% | -1.33% | 14.1% | 27.5% | 1.06% | 0% | -24.4% |
| NC(=O)c1cc(NC(=O)NCCc2cc(F)cc(F)c2)ccc1F | -0.0438% | 10.4% | 8.44% | 0.56% | -2.66% | 5.26% | -4.36% | 5.88% | 23.5% | -11.6% |
| COCCC(=O)N1CCCC2(CCC(=O)N2CCOC)CC1 (stereo not given) | -2.63% | 11.7% | -2.38% | -4.13% | 4.57% | -1.97% | 11.1% | 2.9% | 2.5% | -3.46% |
